Measurements published in PubChem BioAssay.
Calls of active or inactive are those of the source. Unless noted, how the calls were made is not given here.

Tests used:
[1] = A549 cell viability effects, profiling panel, calcein-AM fluorescence, 48 h, basal (AID 1162); conditions: higher = more signal; further: test concentration not given here
[2] = adipocyte viability effects, profiling panel, cell-based, 3T3-L1 adipocytes, calcein-AM fluorescence, 48 h, basal (AID 1163); conditions: 3T3-L1 adipocytes viability, higher = more signal; further: test concentration not given here
[3] = HepG2 cell viability effects, profiling panel, calcein-AM fluorescence, 48 h, basal (AID 1164); conditions: higher = more signal; further: test concentration not given here
[4] = MM1S cell viability effects, profiling panel, calcein-AM fluorescence, 48 h, basal (AID 1165); conditions: higher = more signal;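 further: viability of MM1S multiple myeloma cells under basal unstimulated conditions; test concentration not given here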
[5] = basal RPMI8226 viability, no added stimulus, profiling panel, cell-based, calcein-AM fluorescence, 48 h, PK04 Diversity Set (AID 1166); conditions: RPMI8226 myeloma viability, higher = more signal;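 further: cells grown under basal conditions without added stimulus; test concentration not given here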
[6] = basal HepG2 mitochondrial membrane potential changes, profiling panel, cell-based, JC-1 fluorescence, 24 h, 100 nL compound (AID 1167); conditions: higher = more signal; further: test concentration not given here
[7] = basal 3T3-L1 adipocyte mitochondrial potential changes, profiling panel, cell-based, JC-1 fluorescence, 3T3-L1 adipocytes, 24 h, 100 nL compound (AID 1168); conditions: JC-1 mitochondrial fluorescence, higher = more signal, called active from +8 up or from −8 down; further: test concentration not given here
[8] = basal RPMI8226 mitochondrial membrane potential changes, profiling panel, cell-based, JC-1 fluorescence, 24 h, 100 nL compound (AID 1169); conditions: RPMI8226 myeloma, JC-1 mitochondrial potential fluorescence, higher = more signal; further: test concentration not given here
[9] = basal MM1S mitochondrial membrane potential changes, profiling panel, cell-based, JC-1 fluorescence, 24 h, 100 nL compound (AID 1170); conditions: higher = more signal; further: test concentration not given here
[10] = A549 lung cancer cell viability effects, profiling panel, resazurin fluorescence, 24 h, PK04 Diversity Set (AID 1171); conditions: higher = more signal, called active from +8 up or from −8 down; further: test concentration not given here
[11] = HepG2 liver cancer cell viability effects, profiling panel, resazurin fluorescence, 24 h, PK04 Diversity Set (AID 1172); conditions: higher = more signal; further: test concentration not given here
[12] = basal S. cerevisiae growth modulation, no modifier, primary screen, OD600, strain BY4716, 24 h, basal condition (AID 1173); conditions: OD600, 24 h, higher = more signal, called active from +8 up or from −8 down
[13] = MM1S myeloma cell viability, profiling panel, resazurin fluorescence, basal, 24 h, PK04 Diversity Set (AID 1174); conditions: higher = more signal, called active from +8 up or from −8 down;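 further: MM1S multiple myeloma cell line; test concentration not given here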
[14] = target: Dihydroorotate dehydrogenase (quinone), mitochondrial (Plasmodium falciparum (isolate 3D7)) (UniProt Q08210); experiment: PfDHODH enzyme inhibitors, primary screen, biochemical, C-terminal His tag, absorbance 600 nm (AID 1175); conditions: DCIP absorbance 600 nm, higher = more signal, called active from +8 up or from −8 down;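 further: recombinant parasite enzyme with a five histidine tag at its C terminus; test concentration not given here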
[15] = P. aeruginosa biofilm formation inhibitors, primary screen, strain PAO1, LB-PBS medium, absorbance 600 nm (AID 1176); further: test concentration not given here; conditions: P. aeruginosa PAO1 growth/biofilm, A600, 12 h; higher = more signal
[16] = S. cerevisiae RM11-1a growth modifiers, primary screen, strain RM11-1a, OD600, basal, 24 h (AID 1177); conditions: OD600, 24 h, higher = more signal, called active from +8 up or from −8 down;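 further: cultures grown under basal conditions with no added stressor; test concentration not given here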
[17] = E. coli acrAB mutant growth effects, primary screen, E. coli filamentation inducers, strain DRC39, OD650, 24 h (AID 1178); conditions: higher = more signal, called active from +8 up or from −8 down;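 further: growth measured as culture turbidity by optical density at 650 nm; test concentration not given here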
[18] = E. coli acrAB mutant growth effects, primary screen, E. coli filamentation inducers, strain DRC39, OD650, 48 h (AID 1179);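 further: screen aims at cell division blockers that make cells filament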; conditions: E. coli DRC39 delta-acrAB growth, higher = more signal, called active from +8 up or from −8 down
[19] = RPMI8226 myeloma cell viability, profiling panel, resazurin fluorescence, basal, 24 h, PK04 Diversity Set (AID 1180); conditions: higher = more signal;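 further: RPMI8826 multiple myeloma cell line at 5000 cells per well; test concentration not given here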
[20] = target: E3 ubiquitin-protein ligase XIAP (Homo sapiens) (UniProt P98170); experiment: XIAP binders, primary screen, biophysical, small-molecule microarray, fluorescence 635 nm (AID 1181); conditions: small-molecule microarray binding, higher = more signal;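 further: score merges 667 nm emission and signal to noise over triplicate slides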
Chain of E3 ubiquitin-protein ligase XIAP (Homo sapiens) (P98170 whole entry, looked up): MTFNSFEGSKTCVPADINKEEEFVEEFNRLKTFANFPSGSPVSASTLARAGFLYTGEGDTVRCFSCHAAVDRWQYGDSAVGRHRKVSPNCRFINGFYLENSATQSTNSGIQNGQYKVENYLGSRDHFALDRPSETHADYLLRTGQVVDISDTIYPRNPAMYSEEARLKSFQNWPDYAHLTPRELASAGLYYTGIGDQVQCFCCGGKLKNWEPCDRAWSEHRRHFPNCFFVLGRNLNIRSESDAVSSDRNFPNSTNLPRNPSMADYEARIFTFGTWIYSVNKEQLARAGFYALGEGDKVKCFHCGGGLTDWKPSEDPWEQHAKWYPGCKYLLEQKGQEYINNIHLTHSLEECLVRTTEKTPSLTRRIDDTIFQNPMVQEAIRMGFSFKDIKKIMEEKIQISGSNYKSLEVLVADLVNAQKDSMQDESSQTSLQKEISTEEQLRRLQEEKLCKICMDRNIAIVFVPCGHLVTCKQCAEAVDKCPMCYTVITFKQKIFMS

Chain of Dihydroorotate dehydrogenase (quinone), mitochondrial (Plasmodium falciparum (isolate 3D7)) (Q08210 whole entry, looked up): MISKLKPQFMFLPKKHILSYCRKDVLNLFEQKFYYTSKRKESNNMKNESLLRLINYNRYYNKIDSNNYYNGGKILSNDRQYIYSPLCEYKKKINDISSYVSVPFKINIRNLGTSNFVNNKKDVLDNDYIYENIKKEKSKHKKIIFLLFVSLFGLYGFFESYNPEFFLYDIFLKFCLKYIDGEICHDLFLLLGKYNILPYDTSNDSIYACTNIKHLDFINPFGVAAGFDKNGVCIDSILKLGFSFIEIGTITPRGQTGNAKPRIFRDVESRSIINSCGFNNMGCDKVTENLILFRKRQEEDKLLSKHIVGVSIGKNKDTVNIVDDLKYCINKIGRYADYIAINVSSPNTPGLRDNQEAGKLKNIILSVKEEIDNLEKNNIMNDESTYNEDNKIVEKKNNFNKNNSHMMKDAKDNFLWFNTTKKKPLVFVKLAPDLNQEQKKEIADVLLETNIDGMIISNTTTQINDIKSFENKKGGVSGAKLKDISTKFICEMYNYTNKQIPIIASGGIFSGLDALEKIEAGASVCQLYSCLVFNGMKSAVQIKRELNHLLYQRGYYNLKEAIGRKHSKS

## [N-]=[N+]=NCc1ccccc1[C@H]1OC(c2ccc(OCCCO)cc2)=N[C@@]1(Cc1ccccc1N=[N+]=[N-])C(=O)NCCN1CCOCC1
[1]
  z-score: -0.71
[2]
  z-score: -0.675
[3]
  z-score: 0.0583
[4]
  z-score: -1.71
[5]
  z-score: -1.52
[6]
  z-score: -0.247
[7]
  z-score: -0.738 (inactive)
[8]
  z-score: -0.841
[9]
  z-score: -0.549
[10]
  z-score: 0.0825 (inactive)
[11]
  z-score: -0.634
[12]
  z-score: -1.11 (inactive)
[13]
  z-score: -1.22 (inactive)
[14]
  composite z-score: 1.15 (inactive)
[15]
  z-score: 0.591 (inactive)
[16]
  z-score: 1.41 (inactive)
[17]
  z-score: -0.0057 (inactive)
[18]
  z-score: -0.357 (inactive)
[19]
  z-score: -1.17
[20]
  composite z-score: -0.0414

## COc1cccc(C[C@H]2C[C@@H](CO[Si](C(C)C)(C(C)C)C(C)C)N3C(=O)[C@]4(C(C)=O)O[C@]23[C@H]2C(=O)N(C)C(=O)[C@H]24)c1
[1]
  z-score: -2.16
[2]
  z-score: -0.206
[3]
  z-score: -3.45
[4]
  z-score: -2.93
[5]
  z-score: -4.26
[6]
  z-score: 1.49
[7]
  z-score: 0.207 (inactive)
[8]
  z-score: -1.05
[9]
  z-score: -1.96
[10]
  z-score: -1.41 (inactive)
[11]
  z-score: -1.03
[12]
  z-score: 2.01 (inactive)
[13]
  z-score: -0.713 (inactive)
[14]
  composite z-score: 0.564 (inactive)
[15]
  z-score: 1.32 (inactive)
[16]
  z-score: 0.979 (inactive)
[17]
  z-score: -0.356 (inactive)
[18]
  z-score: -0.152 (inactive)
[19]
  z-score: -2.81
[20]
  composite z-score: 0.0264

## CC(C)NC(=O)[C@@H]1c2ccccc2C(=O)N(Cc2cc(C(F)(F)F)cc(C(F)(F)F)c2)[C@H]1c1ccc(CO)cc1
[1]
  z-score: -0.255
[2]
  z-score: 0.884
[3]
  z-score: -0.355
[4]
  z-score: -1.1
[5]
  z-score: -1.42
[6]
  z-score: 0.571
[7]
  z-score: 0.198 (inactive)
[8]
  z-score: 0.967
[9]
  z-score: 0.144
[10]
  z-score: 0.634 (inactive)
[11]
  z-score: 0.447
[12]
  z-score: -0.168 (inactive)
[13]
  z-score: -0.0526 (inactive)
[14]
  composite z-score: 0.357 (inactive)
[15]
  z-score: 0.733 (inactive)
[16]
  z-score: 0.0633 (inactive)
[17]
  z-score: 1.17 (inactive)
[18]
  z-score: 0.393 (inactive)
[19]
  z-score: 0.25
[20]
  composite z-score: -0.0141

## O=C1c2ccccc2C(=O)C2CC([C@H]3Oc4ccccc4S(=O)(=O)N4CCC[C@@H]34)=CCC12 (stereo not given in full)
[1]
  z-score: 0.242
[2]
  z-score: 0.703
[3]
  z-score: 1.13
[4]
  z-score: -2.53
[5]
  z-score: -0.0759
[6]
  z-score: 0.786
[7]
  z-score: 0.0775 (inactive)
[8]
  z-score: -0.667
[9]
  z-score: -0.852
[10]
  z-score: 0.178 (inactive)
[11]
  z-score: 0.0623
[12]
  z-score: -2.32 (inactive)
[13]
  z-score: -0.583 (inactive)
[14]
  composite z-score: 0.0834 (inactive)
[15]
  z-score: -0.246 (inactive)
[16]
  z-score: -0.841 (inactive)
[17]
  z-score: 1.96 (inactive)
[18]
  z-score: 0.34 (inactive)
[19]
  z-score: 0.183
[20]
  composite z-score: 0.0374
